Source: PubChem BioAssay AID1347416 (National Center for Advancing Translational Sciences (NCATS), 2020)
In all, about 4,100 compounds went through this assay and about 1,600 (39%) were called active. About 25% were inconclusive and are not listed. The list shows a part of the results. Values without a mark were called inactive. The call rests on the fitted dose curve; in most records, active means well fitted inhibition curve with a large enough effect; inconclusive means small, poorly fitted or top-dose-only effect; inactive means no such curve, though single readings can be large or run the other way.

Assay: qHTS Validation assay for Inhibitors of Plasmodium falciparum Dd2 growth in vitro; further: nearly all actives have a fitted effect of over 70% in size
Settings: P. falciparum Dd2 in RBCs, SYBR Green growth, 72 h; series mostly up to 28.7 µM; activity change, negative = inhibition: at the top concentration
Procedure, shortened: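 P. falciparum Dd2-infected red blood cells (2.5% hematocrit, 0.3% parasitemia) grown 72 h at 37 °C under 5% O2 with compounds in a titration, 29 uM to 0.5 nM final. Growth read as SYBR Green-1 fluorescence after ~16 h lysis; artesunate 300 nM as positive control.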
On the % scale 0 is the no-effect control and ±100 the full control effect; potency means the concentration at half of the fitted maximal effect.

SMILES	activity change, negative = inhibition [%]	Potency
COc1ccc(CCNC(=O)Cn2c(-c3cccs3)cc3cc(F)ccc32)cc1OC		4.73 µM (active)
CC1(c2ccccc2)N(Cc2ccccc2)C(=O)OC12CCN(Cc1cccnc1)CC2 (configuration not stated)		15.3 µM (active)
COc1cccc(-c2c(C#N)c(N)nc3c2c(C)nn3-c2ccccc2)c1O		1.5 µM (active)
O=C(C1CCCC1)N1CCN(c2nnc3c(Cl)cccn23)CC1	-1.29	
CC(C)(C)c1ccc(-c2cc(C[C@H]3CNCC[C@H]3CC(=O)N3CCN(c4ccccn4)CC3)no2)cc1		15 µM (active)
Cc1cccc(N(C)S(=O)(=O)c2nnc(NC(=O)C(C)Oc3ccccc3)s2)c1 (configuration not stated)	-12.3	
CC(C)(C)OC(=O)N1CCC(CC2CC(c3ccccc3)=NO2)(C(=O)NCc2ccccc2)CC1 (configuration not stated)		2.66 µM (active)
CCCN(CC1CCOC1)C(=O)c1ccc(F)c(Cl)c1 (configuration not stated)	4.66	
Oc1ccc(-c2nc(C3CC3)nc3c2CN(CC2CCCCC2)CC3)cc1		6.68 µM (active)
Cc1n[nH]c(=S)n(/N=C/c2cccs2)c1=O	16.4	
CCc1ccc(-c2nn(CC(=O)NC3CCCCC3)c3c2cnc2ccc(OC)cc23)cc1		9.44 µM (active)
COc1cc(OC)c(NC(=O)Cn2c(C)cc3nc4n(c(=O)c32)CCCCC4)cc1Cl	-29.8	
O=C(c1ccc(C(F)(F)F)cc1)N1CCC2(CC1)C(=NC1CCCCC1)NC(=O)N2c1cc(F)cc(F)c1	-25.9	
C=C(C)COc1ccc(-c2n[nH]c(C)c2-c2ccccc2)c(O)c1		4.73 µM (active)
CCCn1c(C)cnc1CC1CCN(S(=O)(=O)c2ccc3c(c2)CCC3)C1 (configuration not stated)		9.44 µM (active)
COc1ccc(-c2c(C#Cc3ccsc3)c3cc(-c4cccc5[nH]ccc45)ccc3n2C)cc1		6.68 µM (active)
COc1ccc(-c2nc(C3CC3)nc3c2CCN(Cc2cccnc2)CC3)cc1		13.3 µM (active)
CC12CC3CC(C)(C1)CC(Nc1nc(N4CCOCC4)nc4ccccc14)(C3)C2		9.44 µM (active)
Cc1cc(C)n(CC(=O)N2C[C@@H](COc3ccccc3)[C@H](C(N)=O)C2)n1	15.8	
O=C(NCc1ccco1)c1cc(-c2ccncc2)nc2ccccc12		5.96 µM (active)
Cc1nn(-c2ccccc2)c2c1C(O)n1c(nc3ccccc31)S2 (configuration not stated)		5.31 µM (active)

SMILES	activity change, negative = inhibition [%]	Potency
COc1ccc(CNC(=O)N[C@@H]2CN(c3ccncn3)C[C@H]2CN(C)C)cc1	20.7	
CCc1cc(=O)oc2cc(C)cc(OCC(=O)NCC(O)c3ccccc3)c12 (configuration not stated)		6.68 µM (active)
C[C@]1(CO)[C@H]2Cc3sc(NC(=O)C4CCCCC4)nc3[C@@H](CC(=O)NCc3cccnc3)[C@]2(C)CC[C@H]1O	-11.7	
COc1ccccc1N1CCN([C@H]2[C@@H]3OC[C@@H](O3)[C@@H](N(CC3CC3)CC3CC3)[C@@H]2O)CC1	16.2	
CNC(=O)[C@H]1C[C@H](Oc2cccnc2)CN1S(=O)(=O)Cc1ccccc1F	12.3	
Cc1ccc(CN(C)C(=O)c2cc(COc3ccc(F)cc3Cl)on2)o1	20.9	
CCN1CCN(c2nc3c(s2)CN(C(=O)Cc2cccnc2)CC3)CC1	29.4	
COc1ccccc1-n1c(SCC(=O)NC(C)(C)C)nc(O)cc1=O	12.2	
CN(C)c1ccc(C(=O)N[C@H]2CO[C@H]3[C@@H]2OC[C@@H]3n2cc(COc3ccccc3)nn2)cc1	48	
COc1ccc(NC(=O)CCn2ccn3nc4c(c3c2=O)CCCC4)cc1OC	13.3	
CC(=O)N1CCN(c2nc3c(s2)CC(C(=O)NCc2cccc(Cl)c2)CC3)CC1 (configuration not stated)	-21.9	
O=C(NC1C[C@H]2CC[C@@H](C1)N2C(=O)c1ccco1)c1ccncc1 (some centres not stated)	20	
COc1ccc(OC)c(-n2nnc(-c3nc(-c4cc(OC)c(OC)c(OC)c4)no3)c2C)c1	-13.5	
Cc1cc(C)c(/C=C/c2onc(C)c2S(=O)(=O)N2CCC(C(=O)Nc3ccc(Cl)c(C(F)(F)F)c3)CC2)c(C)c1		10.6 µM (active)
Oc1cc(NCc2ccc(F)cc2)cc2cccnc12		4.73 µM (active)
Cc1ccc2sc(N3CCN(C(=O)c4ccc([N+](=O)[O-])o4)CC3)nc2c1C		5.31 µM (active)
COc1cccc(NC(=O)CSc2nc3cc(OC)c(OC)cc3c3nc(-c4ccccc4)nn23)c1	42.6	
COc1cc(Cl)c(C)cc1NC(C)C(=O)Nc1cc(C(F)(F)F)ccc1N1CCOCC1 (configuration not stated)		0.422 µM (active)
Cc1nc(-c2ccccn2)nc(N(C)c2ccccc2)c1Cl		5.31 µM (active)
O=C1C2=C(Nc3ccccc3SC2c2ccco2)c2ccccc21 (configuration not stated)		4.73 µM (active)
Cc1c(C(=O)N2CCN(c3ccccn3)CC2)oc2ccccc12	24.9	

SMILES	activity change, negative = inhibition [%]	Potency
O=C1NCCCCCN(C(=O)CC2CCCC2)[C@@H]2C[C@@H](C(=O)N3CCc4ccccc4C3)C[C@H]12	-34.7	
CC1=C(C(=O)Nc2ccc(C)cc2C)C(c2cc(Br)ccc2F)n2ncc(C(=O)Nc3ccc(C)cc3)c2N1 (configuration not stated)		1.5 µM (active)
CCC(=O)N1CCCCCCNC(=O)[C@@H]2C[C@@H](C(=O)N3CCN(c4ccccn4)CC3)C[C@@H]21	10.7	
Cc1ccc2c(C)c(C(=O)N3CCCC3c3nc(C(C)C)no3)oc2c1C (configuration not stated)		6.68 µM (active)
Cc1nc2c(c(-c3ccc(O)cc3)n1)CN(Cc1ccc(C(F)(F)F)cc1)CCC2		4.22 µM (active)
Oc1c(CN2CCCC2)cc(COCc2ccccc2)c2cccnc12		6.68 µM (active)
Cc1cccc(NC2=C(NC(=O)c3ccccc3)C(=O)c3ccccc3C2=O)c1		0.944 µM (active)
CC1CCC2(CC1)NC(=O)N(CC(=O)Nc1ccc(Cl)cc1)C2=O (configuration not stated)	3.07	
OC(C[n+]1ccccc1)c1ccccc1 (configuration not stated)	21.8	
CC(=O)c1cccc(NS(=O)(=O)c2cc(-c3cnc(C4CC4)o3)ccc2C)c1	8.42	
CC(OC(=O)c1ccc(OCC2CCCO2)cc1)C(=O)N(C)Cc1ccccc1 (configuration not stated)	-9.4	
CCOc1ccc(C2C(C(=O)Nc3ccccc3)=C(C)N=c3s/c(=C/c4cccc(OCC(=O)O)c4)c(=O)n32)cc1 (configuration not stated)		5.31 µM (active)
Cc1ccc(C)c(N=Nc2nc3ccccc3n2C)c1		0.299 µM (active)
CN(C)c1ccc(CN2CCC3(C2)C(=NC2CCCCC2)NC(=O)N3c2cccnc2)cc1 (configuration not stated)	-28.4	
O=c1[nH]c(N2CCOCC2)nc2c1CCN(Cc1cccc(C(F)(F)F)c1)CC2	-22.4	
CCOC(=O)c1c(S(=O)(=O)N2CCC(C(=O)Nc3ccc(F)cc3F)CC2)c(C)n(C)c1C	48.1	
COc1cnc(-c2ccccn2)nc1NC(C)C		5.31 µM (active)
CC(C)c1noc(-c2cn(C3CCCN(C(=O)c4ccc(N(C)C)cc4)C3)nn2)n1 (configuration not stated)	-13.1	
CCC(=O)N(C1CCOCC1)C1CCN(Cc2cc(F)ccc2F)CC1	8.14	
O=C1COCC2(CN(Cc3ccsc3)C2)CN1Cc1cccc(OC(F)(F)F)c1		17.2 µM (active)
